Results filed as inconclusive are left out. Calls of active or inactive are those of the source. Rule for the calls, unless noted: active = hit-call score of the fitted dose curve at least 0.9, where 1 is the maximum; inactive = score below 0.9.

Test [1] deals with human Retinoid X Receptor beta (RXRb), RXRB (gene 6257) (UniProt P28702). The test can be described thus: ATG_RXRb_TRANS: Attagene TRANS-FACTORIAL HepG2 Assay for human Retinoid X Receptor beta (RXRb) (AID 2283013; active = hit-call score of the fitted dose curve at least 0.9, where 1 is the maximum). Put shortly:
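After a 24 h incubation with test chemical, transfected HepG2 cells carrying NR-Gal4 fusions and GAL4-UAS reporter transcription units yield RNA whose reporter cDNA is FAM-labelled, HpaI-cut and sized by capillary electrophoresis; increases over DMSO are scored.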

Read-out in test [2]: E-selectin (Homo sapiens) (UniProt P16581)
As to the kind of experiment: BSK_3C_Eselectin: BioMAP Diversity Plus: 3C Assay for Eselectin Biomarker Activity (AID 2283015).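 Note: cell surface E-selectin protein quantified by ELISA 24 h after dosing.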 Particulars: primary human endothelial cells (HUVEC); actives raise or lower the signal. An outline of the steps:
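Human vascular endothelium from umbilical vein is exposed to test chemicals for 24 h. E-selectin levels are read by ELISA and compared with DMSO controls.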

Read-out in test [3]: Interleukin-1 alpha (IL1a), IL1A (gene 3552)
As to the kind of experiment: BSK_BE3C_IL1a: BioMAP Diversity Plus: BE3C Assay for Interleukin-1 alpha (IL1a) Biomarker Activity (AID 2283016). Particulars: primary human bronchial epithelial cells; actives raise or lower the signal. Put shortly:
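Measured in human lung primary bronchial epithelial cells: IL-1a by ELISA at 24 h after dosing, with bidirectional fitting against DMSO.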

Read-out in test [4]: Monocyte Chemoattractant Protein-1 (MCP1), CCL2 (gene 6347)
As to the kind of experiment: BSK_3C_MCP1: BioMAP Diversity Plus: 3C Assay for Monocyte Chemoattractant Protein-1 (MCP1) Biomarker Activity (AID 2283017). To be noted: primary human endothelial cells (HUVEC); actives raise or lower the signal. An outline of the steps: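 Endothelial cells from human umbilical vein are dosed with chemical, cultured 24 h, then assayed for MCP-1 by ELISA; both increases and decreases are modelled against DMSO controls.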

Read-out in test [5]: Monocyte Chemoattractant Protein-1 (MCP1), CCL2 (gene 6347)
The test can be described thus: BSK_4H_MCP1: BioMAP Diversity Plus: 4H Assay for Monocyte Chemoattractant Protein-1 (MCP1) Biomarker Activity (AID 2283018). To be noted: primary human endothelial cells (HUVEC); actives raise or lower the signal. An outline of the steps: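 Primary human umbilical vein endothelium is exposed to chemical for 24 h before MCP-1 is assayed by ELISA. Concentration-response fitted bidirectionally relative to DMSO.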

Read-out in test [6]: Human Leukocyte Antigen - DR isotype (HLADR), HLA-DRA (gene 3122)
The test can be described thus: BSK_3C_HLADR: BioMAP Diversity Plus: 3C Assay for Human Leukocyte Antigen - DR isotype (HLADR) Biomarker Activity (AID 2283019).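 Note: ELISA of cell-surface HLA-DR on HUVEC 24 h after dosing.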 Particulars: primary human endothelial cells (HUVEC); actives raise or lower the signal. Put shortly: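 Endothelial cells from human umbilical vein are treated with test chemical; after 24 h, HLA-DR levels are measured by ELISA. Data are fitted in both directions using DMSO as the baseline.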

Read-out in test [7]: Interleukin-8 (IL8), CXCL8 (gene 3576)
As to the kind of experiment: BSK_3C_IL8: BioMAP Diversity Plus: 3C Assay for Interleukin-8 (IL8) Biomarker Activity (AID 2283020). Particulars: primary human endothelial cells (HUVEC); actives raise or lower the signal. Put shortly: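 Using DMSO-treated wells as the baseline, bidirectional curve fitting was applied to ELISA-measured IL-8 from human umbilical vein endothelial cultures sampled 24 h after compound addition.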

Read-out in test [8]: Monokine induced gamma interferon (MIG), CXCL9 (gene 4283)
As to the kind of experiment: BSK_3C_MIG: BioMAP Diversity Plus: 3C Assay for Monokine induced gamma interferon (MIG) Biomarker Activity (AID 2283021). Particulars: primary human endothelial cells (HUVEC); actives raise or lower the signal. Put shortly: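 ELISA-measured MIG in dosed HUVEC 3C cultures at 24 h, analysed by bidirectional fitting with DMSO defining baseline activity.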

Test [9] concerns the target human Vitamin D Receptor (VDR), VDR (gene 7421) (UniProt P11473). The test can be described thus: ATG_VDR_TRANS: Attagene TRANS-FACTORIAL HepG2 Assay for human Vitamin D Receptor (VDR) (AID 2283022; active = hit-call score of the fitted dose curve at least 0.9, where 1 is the maximum). An outline of the steps: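 Fluorescence of labelled reporter cDNA fragments, resolved by capillary electrophoresis, gives mRNA induction after 24 h treatment of HepG2 cells carrying transfected Gal4-fusion reporter units. Activity is fitted in the positive direction with DMSO as baseline.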

Test [10] can be described thus: BSK_3C_SRB: Viability Assessment in the BioMAP Diversity Plus: 3C Assay (AID 2283023).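 Note: fitted both ways against DMSO so a hit may be signal rise or drop.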 Particulars: primary human endothelial cells (HUVEC). Put shortly:
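Cells were dosed with chemical, cultured 24 h, fixed with 10% TCA, stained with 0.1% SRB and read at 560 nm. Human umbilical vein endothelium was used; DMSO served as negative control and baseline.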

Read-out in test [11]: Matrix Metallopeptidase 1 (MMP1), MMP1 (gene 4312)
The test can be described thus: BSK_BE3C_MMP1: BioMAP Diversity Plus: BE3C Assay for Matrix Metallopeptidase 1 (MMP1) Biomarker Activity (AID 2283024). To be noted: primary human bronchial epithelial cells; actives raise or lower the signal. An outline of the steps: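 In this multiplexed primary-cell system, human bronchial epithelium received chemicals for 24 h before an ELISA for MMP1. Values reflect bidirectional fits normalised to the DMSO baseline.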

Test [12] in a line: BSK_3C_Vis: BioMAP Diversity Plus: 3C Assay for Morphology Visualization (AID 2283025).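 For AC50: light microscopy image of cell morphology used as background control.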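 Note: fitted both ways so gain or loss versus DMSO counts.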 To be noted: primary human endothelial cells (HUVEC). An outline of the steps:
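Light-microscopy morphology readout, 24 h exposure, human primary umbilical vein endothelium; analysed relative to DMSO with bidirectional fitting.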

Read-out in test [13]: Pselectin, SELP (gene 6403)
As to the kind of experiment: BSK_4H_Pselectin: BioMAP Diversity Plus: 4H Assay for Pselectin Biomarker Activity (AID 2283026). To be noted: primary human endothelial cells (HUVEC); actives raise or lower the signal. An outline of the steps: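 Bidirectional fits against DMSO gave the endpoint. Cells: primary human umbilical vein endothelium, chemical-treated for 24 h before ELISA detection of P-selectin.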

The nature of test [14]: BSK_4H_SRB: Viability Assessment in the BioMAP Diversity Plus: 4H Assay (AID 2283027).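 Note: cells exposed to compound for 24 h before staining.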 Particulars: primary human endothelial cells (HUVEC). An outline of the steps:
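Cytotoxicity read-out in primary human endothelial cells: after 24 h compound exposure, cells were TCA-fixed (10%), stained with 0.1% SRB and absorbance taken at 560 nm. Values fitted in both directions relative to DMSO.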

Read-out in test [15]: Thrombomodulin, THBD (gene 7056)
The test can be described thus: BSK_3C_Thrombomodulin: BioMAP Diversity Plus: 3C Assay for Thrombomodulin Biomarker Activity (AID 2283029). Particulars: primary human endothelial cells (HUVEC); actives raise or lower the signal. Put shortly:
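In a multiplexed primary-cell system, human umbilical vein endothelium received chemical and was assayed 24 h later for thrombomodulin by ELISA. Parallel cultures were SRB-stained (0.1% SRB after 10% TCA fixation, read at 560 nm) to flag cytotoxicity.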

Read-out in test [16]: Urokinase-type plasminogen activator receptor (uPAR), PLAUR (gene 5329)
The test can be described thus: BSK_4H_uPAR: BioMAP Diversity Plus: 4H Assay for Urokinase-type plasminogen activator receptor (uPAR) Biomarker Activity (AID 2283030). Particulars: primary human endothelial cells (HUVEC); actives raise or lower the signal. An outline of the steps: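 Chemicals are dosed onto human vascular endothelial primary cells (umbilical vein). After 24 h, uPAR is read by ELISA. Gain or loss of signal is fitted relative to DMSO.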

Read-out in test [17]: Vascular endothelial growth factor receptor 2 (Homo sapiens) (UniProt P35968)
As to the kind of experiment: BSK_4H_VEGFRII: BioMAP Diversity Plus: 4H Assay for Vascular endothelial growth factor receptor 2 (VEGFR2) Biomarker Activity (AID 2283031). To be noted: primary human endothelial cells (HUVEC); actives raise or lower the signal. Put shortly:
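VEGFRII levels on human vascular endothelial primary cells were determined by ELISA at 24 hours post-dosing, with gain- or loss-of-signal fitted against DMSO controls.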

The nature of test [18]: BSK_BE3C_SRB: Viability Assessment in the BioMAP Diversity Plus: BE3C Assay (AID 2283028). To be noted: primary human bronchial epithelial cells. An outline of the steps: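 Overt cytotoxicity was assessed as total protein in confluent human primary bronchial epithelial cultures 24 h after chemical addition, using 0.1% sulforhodamine B staining read at 560 nm.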
Test [19] concerns the target human Thyroid Receptor alpha (THRa1), THRA (gene 7067) (UniProt P10827). As to the kind of experiment: ATG_THRa1_TRANS: Attagene TRANS-FACTORIAL HepG2 Assay for human Thyroid Receptor alpha (THRa1) (AID 2283014; active = hit-call score of the fitted dose curve at least 0.9, where 1 is the maximum). Put shortly:
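First, HepG2 cells receive multiple GAL4-UAS reporter units and the chimeric receptor. They are then dosed for 24 h, after which RNA is reverse-transcribed, amplified, labelled, HpaI-cut and sized by capillary electrophoresis; gain relative to DMSO is scored.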

human Thyroid Receptor alpha (THRa1), THRA (gene 7067), sequence (P10827 whole entry, looked up, the tested form may be a part): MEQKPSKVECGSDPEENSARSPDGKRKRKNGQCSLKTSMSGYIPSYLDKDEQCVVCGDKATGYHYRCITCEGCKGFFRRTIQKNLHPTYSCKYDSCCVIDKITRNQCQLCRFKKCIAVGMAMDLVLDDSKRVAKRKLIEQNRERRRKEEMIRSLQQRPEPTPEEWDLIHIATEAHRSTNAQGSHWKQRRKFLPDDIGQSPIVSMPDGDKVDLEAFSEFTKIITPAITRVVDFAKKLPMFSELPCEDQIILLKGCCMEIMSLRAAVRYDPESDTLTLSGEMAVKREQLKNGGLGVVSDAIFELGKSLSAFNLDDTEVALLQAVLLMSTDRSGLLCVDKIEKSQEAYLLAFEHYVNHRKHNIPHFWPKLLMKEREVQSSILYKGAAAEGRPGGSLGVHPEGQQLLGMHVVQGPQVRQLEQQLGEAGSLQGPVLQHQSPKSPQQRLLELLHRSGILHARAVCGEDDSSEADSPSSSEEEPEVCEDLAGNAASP
E-selectin (Homo sapiens), sequence (P16581 whole entry, looked up): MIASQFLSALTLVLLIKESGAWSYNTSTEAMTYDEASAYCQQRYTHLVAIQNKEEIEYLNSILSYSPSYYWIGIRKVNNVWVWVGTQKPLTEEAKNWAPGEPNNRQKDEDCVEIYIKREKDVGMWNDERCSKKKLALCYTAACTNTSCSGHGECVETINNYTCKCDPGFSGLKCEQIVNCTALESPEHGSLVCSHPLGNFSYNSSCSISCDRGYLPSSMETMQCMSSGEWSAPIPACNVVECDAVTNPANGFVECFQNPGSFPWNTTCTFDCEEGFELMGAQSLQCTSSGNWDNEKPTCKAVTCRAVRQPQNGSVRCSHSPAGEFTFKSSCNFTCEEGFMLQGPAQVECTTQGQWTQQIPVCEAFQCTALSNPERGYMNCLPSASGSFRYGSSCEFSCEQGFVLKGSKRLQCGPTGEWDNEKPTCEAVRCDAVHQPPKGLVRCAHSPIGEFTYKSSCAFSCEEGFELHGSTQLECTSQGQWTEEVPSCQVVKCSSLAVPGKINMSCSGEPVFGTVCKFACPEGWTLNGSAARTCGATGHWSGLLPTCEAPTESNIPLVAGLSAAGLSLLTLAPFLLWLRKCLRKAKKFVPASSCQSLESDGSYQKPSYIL
human Retinoid X Receptor beta (RXRb), RXRB (gene 6257), sequence (P28702 whole entry, looked up, the tested form may be a part): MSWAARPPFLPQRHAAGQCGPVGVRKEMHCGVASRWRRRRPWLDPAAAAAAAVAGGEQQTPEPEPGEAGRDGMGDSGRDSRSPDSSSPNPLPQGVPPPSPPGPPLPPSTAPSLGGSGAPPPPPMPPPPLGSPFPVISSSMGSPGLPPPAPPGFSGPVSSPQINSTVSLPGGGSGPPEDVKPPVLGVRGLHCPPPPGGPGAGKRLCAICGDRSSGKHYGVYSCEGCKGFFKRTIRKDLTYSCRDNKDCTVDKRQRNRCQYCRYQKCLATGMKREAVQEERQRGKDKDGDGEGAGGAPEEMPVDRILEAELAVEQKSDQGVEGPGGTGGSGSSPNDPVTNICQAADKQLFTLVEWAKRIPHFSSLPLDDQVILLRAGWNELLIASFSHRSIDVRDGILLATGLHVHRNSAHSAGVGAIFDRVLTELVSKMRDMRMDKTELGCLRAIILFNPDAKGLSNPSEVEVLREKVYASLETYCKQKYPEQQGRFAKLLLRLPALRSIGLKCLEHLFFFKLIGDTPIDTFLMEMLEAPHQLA
human Vitamin D Receptor (VDR), VDR (gene 7421), sequence (P11473 whole entry, looked up, the tested form may be a part): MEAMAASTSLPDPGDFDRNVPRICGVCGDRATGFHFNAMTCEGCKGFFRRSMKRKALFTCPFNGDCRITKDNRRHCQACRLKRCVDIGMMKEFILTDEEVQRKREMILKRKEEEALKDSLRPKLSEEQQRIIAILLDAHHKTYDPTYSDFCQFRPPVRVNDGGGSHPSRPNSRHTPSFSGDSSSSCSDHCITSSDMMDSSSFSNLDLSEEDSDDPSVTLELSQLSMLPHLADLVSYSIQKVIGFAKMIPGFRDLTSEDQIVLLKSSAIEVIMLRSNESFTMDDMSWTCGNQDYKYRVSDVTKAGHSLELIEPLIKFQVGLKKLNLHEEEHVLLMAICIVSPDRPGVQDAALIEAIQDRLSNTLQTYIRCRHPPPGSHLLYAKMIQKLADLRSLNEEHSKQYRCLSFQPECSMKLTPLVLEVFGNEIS

`CCCCN(CCCC)CCCC`: the compound was called inactive in test [1], in test [2], in test [3], in test [4], in test [5] and in test [6]. The result in test [7], in [8], in test [9], in [10], in test [11] and in test [12] was inactive. Also, the result in test [13], in [14], in test [15], in test [16] and in test [17] was inactive.

As for `Cc1cc(=O)[nH]c(=S)[nH]1`, the compound was classed as inactive in [1], in test [2], in test [3], in [4], in test [5] and in test [6]. Further, the result in test [7], in [8], in test [9], in test [10], in test [11] and in [12] was inactive. In addition, the outcome in test [13], in [14], in test [18], in [15], in [16] and in test [17] was inactive.

One may read the AC50 as the concentration giving half of the maximal activity seen. For `CC1(C)CC(N=C=O)CC(C)(CN=C=O)C1` (stereo not given), the outcome in test [2], in test [3], in test [4], in test [5], in test [6] and in [7] was inactive. In addition, the outcome in [8], in test [10], in [11], in [13], in test [14] and in test [18] was inactive. The outcome in test [15], in test [16] and in test [17] was inactive. In test [12], the AC50 is 39 µM (active).

As for `Oc1ccc2ccccc2c1N=Nc1ccccc1`, the values for the AC50 in test [1] and in [11] were 6.33 µM (active) and 3.97 µM (active), respectively. Moreover, the compound was called inactive in test [19], in test [2], in test [3], in test [4], in [5] and in test [6]. Also, the outcome in [7], in test [8], in test [10], in test [12], in test [13] and in test [14] was inactive. The result in [15], in [16] and in test [17] was inactive.

With `O=C(OCCCCCOC(=O)c1ccccc1)c1ccccc1`, the result in test [1], in [19], in [2], in test [3], in test [4] and in [5] was inactive. Moreover, the outcome in [6], in test [7], in test [8], in test [10], in [11] and in test [12] was inactive. Also, the outcome in test [13], in [14], in test [18], in [15], in test [16] and in [17] was inactive.

In the case of `CC(=O)OCCOCCOCCOC(C)=O`, the result in [1], in [19], in test [2], in [3], in [4] and in test [5] was inactive. The result in [6], in [7], in test [8], in test [10], in test [11] and in test [12] was inactive. The result in test [13], in test [14], in [15], in [16] and in test [17] was inactive.

Regarding `Cc1ccccc1Cl`, the compound was called inactive in [1], in [19], in [2], in [3], in [4] and in [5]. The result in [7], in test [8], in test [10], in test [11], in test [12] and in [13] was inactive. For the same compound, the outcome in test [14], in test [18], in test [15], in test [16] and in test [17] was inactive.

(Values after PubChem BioAssay (EPA / NIEHS).)
